71 compounds from ChEMBL document CHEMBL4513216, “Probing the Open Global Health Chemical Diversity Library for Multistage-Active Starting Points for Next-Generation Antimalarials” (ACS Infect Dis, 2020) can be followed below.

The whole screen tested about 69,000 compounds, of which about 8,600 (12%) showed an effect of 50% or more. This is one part of a sample in which strong results are shown more often than they occur.

The test system of the experiment is Plasmodium berghei. As to the kind of experiment: Screen against P. berghei liver stage (PbLuc), transformed with Luciferase, at 10uM. The experiment is classed as functional, HepG2. As to conditions: tested at 10 uM.
As for `Cn1cccc1C(O)CNC(=O)c1ccc(C(F)(F)F)cc1` (stereo unspecified), the INHIBITION is listed as -118%.

Take `O=C(O)c1cc(S(=O)(=O)Nc2cccc(F)c2F)cc2c1OCCO2`: the INHIBITION is 22.3%. The same measure for `CCC(C)NC(=O)c1cc(S(N)(=O)=O)c(Br)s1` (stereo unspecified): 14%. For `N#Cc1cccc(NC(=O)N(CC(F)F)C2CC2)c1`, the INHIBITION is 24.3%.

For `CCOC1COC2(CCN(c3cccc(C)n3)CC2)C1` (stereo unspecified), the INHIBITION is 16.6%.

For `O=C1COC2(CCN(c3ccccn3)CC2)CN1`, the INHIBITION is recorded as -23.3%. `COc1ccc(Br)cc1SCCC(N)=O`: the INHIBITION is listed as 16.1%. As to `COc1cccc(CN2CCCCCC2c2sccc2C)c1O` (stereo unspecified), the INHIBITION was found to be 23.5%. Turning to `Cc1cn[nH]c1C1CCCCN1C(=O)CCc1c(C)n[nH]c1C` (stereo unspecified), the INHIBITION is 33.7%. `CCn1cnnc1CNC(=O)NCC(C(C)C)N1CCOCC1` (stereo unspecified): the INHIBITION was determined as 56.8%. As to `CNS(=O)(=O)c1cccc(C(C)NCc2cccc(OC)c2)c1` (stereo unspecified), the INHIBITION was 20.1%. Consider `COc1ccc(CN2CCN(C(C)=O)CC2)cc1SC(F)(F)F`, for which the INHIBITION was 21.9%. Take `N#Cc1ccc(CN2CCN(c3ccncc3Cl)CC2=O)cc1`: the INHIBITION is given as 24.5%.

`CCCC1CN(CCOC)C(=O)c2cccnc2O1` (stereo unspecified): the INHIBITION was 26.8%. For `CC(C)N1CCC(CC(=O)NC(C(=O)O)c2cc(F)ccc2F)CC1` (stereo unspecified), the INHIBITION was 52.1%. The same measure for `CCN1CCC2(CC1)CC(Nc1ncccn1)CO2` (stereo unspecified): 45.7%. For `Cc1[nH]c2ccc(CNc3cc(C#N)ccn3)cc2c1C`, the INHIBITION was 16.9%. For the compound `Fc1cccc(C(NCc2ncc[nH]2)c2ccccc2)c1` (stereo unspecified), the INHIBITION is recorded as 78.2%.

Take `Cc1cccc2cc(CO)c(N3Cc4cnc(C(C)(C)C)nc4C3)nc12`: the INHIBITION is 91.2%. In the case of `O=c1n(Cc2cccc(C(F)(F)F)c2)nc2ncccn12`, the INHIBITION stood at -39.3%. On to `Cc1noc(C)c1CN1CCn2cc(CN3CCOCC3)nc2C1`, for which the INHIBITION stood at -50%. `CN1CCN([C@@H]2CCN(C3CCOC3)[C@H]2Cc2cnn(C)c2)CC1` (stereo partly specified): the INHIBITION is recorded as 24.9%. With `CCn1c(C)nnc1SCCNC(=O)c1sc(C(C)C)nc1C`, the INHIBITION is on record as -12.1%. On to `CN(C)CCn1c2c(ccc1=O)CC(NC(=O)c1cnccn1)CC2` (stereo unspecified), for which the INHIBITION was 14.6%. On to `Nc1c(N2CCOCC2)ncnc1N1CCOCC1`, for which the INHIBITION is listed as 50%. Consider `Cn1cncc1-c1nnc([C@H]2CCN(Cc3cccnc3)C2)o1`, for which the INHIBITION came out at 39.8%. As for `CC(C)n1c(=O)[nH]c2cn(-c3ccc(F)cc3)c(=O)n21`, the INHIBITION is 3.16%. As for `O=C(NCc1cccnc1N1CCCC(O)C1)c1ccsc1` (stereo unspecified), the INHIBITION came out at 74.3%. For the compound `CC(C)CN1C[C@@H]2CN(c3cnccn3)C[C@@H]2C1=O`, the INHIBITION is on record as 21.3%.

Turning to `Fc1ccc(-c2nc(CN3CCCC3Cn3cncn3)co2)cc1` (stereo unspecified), the INHIBITION turned out to be 4.71%. For the compound `CCc1nc(C)ncc1C(=O)N1CCN(CC)c2ccccc21`, the INHIBITION is given as 47.7%.

Turning to `COc1ccc(CNCCC(=O)N2CCc3sccc3C2)cc1O`, the INHIBITION came out at 76.2%. Consider `CS(=O)(=O)c1ccc(C(=O)NCCNc2ncccn2)cc1`, for which the INHIBITION was -5.07%.

On to `CN(Cc1ccco1)[C@@H]1CN(Cc2ccc(F)cc2)[C@@H]2CCCO[C@H]12`, for which the INHIBITION is on record as 81.2%. On to `CC(NC(=O)Nc1nccs1)c1ccncc1` (stereo unspecified), for which the INHIBITION is listed as 5.91%.

For `Cc1nc(CN2C[C@@H]3CN(C(=O)[C@H]4CCCO4)C[C@@H]3C2=O)cs1`, the INHIBITION is 19.4%.

With `Cc1ccc(-c2nnc(CNC(=O)c3cccnc3)o2)cn1`, the INHIBITION stood at 30.4%. Regarding `CC(C)c1sc(Cl)nc1C(=O)NCc1ccncc1`, the INHIBITION amounted to -23%. On to `CCCOc1ccc2ccccc2c1CN1CC[C@@]2(O)CCNC[C@H]2C1`, for which the INHIBITION is 5.41%. With `COc1ccc(CN2CCC(c3cc(O)nc(C)n3)C2)c(F)c1` (stereo unspecified), the INHIBITION worked out at 21.9%. On to `Cc1ccnc(C2CCCN2C(=O)CN(C)C)n1` (stereo unspecified), for which the INHIBITION is listed as -16.5%.

As for `CN(C)CCNC(=O)Cc1cccc(I)c1`, the INHIBITION is 1.75%. Take `Cc1cnn(CCNc2cnc3ccccc3n2)c1`: the INHIBITION came out at -68.3%. Regarding `O=C(O)CCc1cc2n(n1)CCCN(C(=O)c1ccc3cc[nH]c3c1)C2`, the INHIBITION is 8.47%. With `Cc1ccc(C)c(S(=O)(=O)NC(=O)c2cccc3c2OCCO3)c1`, the INHIBITION stood at 68.8%. For `CN(CC(N)=O)CC(=O)N1CC=C(c2ccccc2)CC1`, the INHIBITION worked out at -46.4%. The same measure for `COCCCNc1nc(CNC(=O)C2CCC2)cc(-c2ccco2)n1`: -3.34%; for `O=C1CCOC[C@]2(CN(Cc3ccccc3)C[C@H]2c2cccc(F)c2)N1`: -38.8%; for `COc1ccc(CN2CCn3cc(Cn4cccn4)nc3C2)cc1`: 7.9%. As to `CCS(=O)(=O)NC[C@]12COC[C@H]1CN(Cc1sccc1C)C2`, the INHIBITION was 28.7%. As for `CC(=O)N1CCCCC1c1nnc2n1CCNC2` (stereo unspecified), the INHIBITION is given as 38.3%.

As to `CS(=O)(=O)NCc1nnc2n1CCN(Cc1nccs1)C2`, the INHIBITION is listed as 18.3%.

Turning to `CC1CN(CC2CCCCC2)CCN1c1ccc2nncn2n1` (stereo unspecified), the INHIBITION is given as 89.3%.

In the case of `Cn1ccc(C(=O)NC2CCC23CCN(Cc2nccs2)CC3)c1` (stereo unspecified), the INHIBITION was determined as 38.2%. For `CCN(Cc1ccncc1)c1cc(C2CCCNC2)nc(C)n1` (stereo unspecified), the INHIBITION is given as 53.7%. As for `CCOCc1nn(C)c2c1CN(CCO)CC2`, the INHIBITION worked out at 27.6%. With `COc1cccc(C2(CNC(C)c3nnc(C)o3)CCCC2)c1` (stereo unspecified), the INHIBITION worked out at 3.03%. Consider `CN1CCOC(C(=O)Nc2nnc(Cc3ccc(F)cc3)[nH]2)C1` (stereo unspecified), for which the INHIBITION was found to be -2.71%. For the compound `COCCOc1ncccc1C(=O)Nc1ccc(-n2cncn2)c(F)c1`, the INHIBITION amounted to 13.1%. As to `COc1ccc(-c2nc(C#N)c(N(C)C)o2)cc1S(=O)(=O)N(C)C`, the INHIBITION is 12.8%. Regarding `Fc1cnc(N2C[C@H]3CN(Cc4cccc(F)c4)C[C@H]3C2)nc1`, the INHIBITION is given as 60%. Turning to `CCCn1cc(-c2cc(-c3ccoc3)c(C#N)c(N)n2)c(C)n1`, the INHIBITION was -24%. Regarding `Cc1occc1CNC(=O)C1CCN(C(=O)OC(C)(C)C)C1` (stereo unspecified), the INHIBITION amounted to -2.27%. The figure for `CCOc1ccc(CC(=O)N2CCN(c3nccn3C)CC2)cc1` is 15%. For `C=c1nc(NC)sc1=C1NC(c2c(C)ncc3c2CCNC3)=NO1`, the INHIBITION came to 39.3%. For the compound `CC(C)n1cnc2c(N3CCCC3)nc(C3CCNCC3)cc21`, the INHIBITION worked out at -3.52%. For the compound `CCc1ncnc2c1CCN(C(=O)c1ccccn1)CC2`, the INHIBITION came to -0.813%. Regarding `CCc1cc(=O)n(CC(=O)N2CCC(C)CC2)c(-c2cccc(F)c2)n1`, the INHIBITION is on record as 17.6%. The figure for `COC(=O)[C@H](CCSC)NC(=O)Cn1ccc2c(Cl)cccc21` is 25%.

With `Cc1cc(NC(=O)NCC(O)COc2ccccc2)n(C)n1` (stereo unspecified), the INHIBITION is listed as 25.365%.

In the case of `Cc1nc(CN2CCN(c3ccc4nncn4n3)C(C)C2)oc1C` (stereo unspecified), the INHIBITION worked out at 7.27%.
